Assay outcomes: PubChem BioAssay, several laboratories
CYP2C19 inhib: human CYP2C19 inhibition; inhibition, % at 5 µM; P33261; AID 778; CYP2C19 Supersomes, luciferin-H EGE luminescence, 30 min; hit rate 21% among 96,000;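 active means CYP2C19 inhibition above a set limit at 5 µM in the primary screen, cut at about 50% in these data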;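 further: plate controls were negative control wells for no effect and 2.5 mM tranylcypromine positive control for full effect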
Target sequence (P33261 whole entry, looked up): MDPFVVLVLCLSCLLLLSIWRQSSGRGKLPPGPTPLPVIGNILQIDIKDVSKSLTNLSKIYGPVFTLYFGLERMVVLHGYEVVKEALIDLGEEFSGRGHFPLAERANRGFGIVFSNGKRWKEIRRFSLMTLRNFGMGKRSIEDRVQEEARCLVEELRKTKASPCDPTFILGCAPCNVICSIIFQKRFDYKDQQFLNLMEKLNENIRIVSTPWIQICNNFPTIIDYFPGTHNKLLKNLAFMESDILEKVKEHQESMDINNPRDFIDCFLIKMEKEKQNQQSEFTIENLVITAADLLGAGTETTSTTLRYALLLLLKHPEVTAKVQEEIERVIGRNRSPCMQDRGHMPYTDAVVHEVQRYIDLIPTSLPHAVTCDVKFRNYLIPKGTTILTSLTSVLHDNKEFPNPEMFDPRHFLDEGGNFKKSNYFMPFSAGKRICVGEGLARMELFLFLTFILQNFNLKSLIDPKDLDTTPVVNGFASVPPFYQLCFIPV
PostGolgi yeast: growth inhibition of a yeast mutant, post-Golgi transport screen; post-Golgi transport phenotypic cell assay; inhibition, % at 10 µM; hit rate 0.9% among 98,000; AID 739;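 further: yeast cells grown in 1536-well plates; yeast grown about 18 h at 30C before absorbance read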
CYP2C9 activ: CYP2C9 (human) activation; P11712; activation factor at 5 µM; recombinant CYP2C9, luciferin-H conversion, luminescence; stronger effect = higher value; factor 1 = untreated enzyme, 0 = blocked; hit rate 1.4% among 96,000;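 active means activation factor of 2 or more for CYP2C9 at a 5 µM dose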;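 further: 0 = sulfaphenazole-blocked wells and 1 = vehicle-only wells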
CYP2C9 inhib: inhibitors of human CYP2C9. P11712. AID 777. hit rate 20% among 96,000. CYP2C9 Supersomes, luciferin-H conversion, luminescence. inhibition, % at 5 µM;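 active means blocking of liver enzyme CYP2C9 beyond about 50% at 5 µM, limit read from the data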
CYP2C19 activ: increases human CYP2C19 enzyme activity | P33261 | recombinant CYP2C19, luciferin-H EGE luminescence; stronger effect = higher value; 0 = fully inhibited enzyme, 1 = untreated enzyme | activation factor at 5 µM | 96,000 tested, under 10 active;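 active means activation factor of at least 2 at 5 µM in the primary screen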;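 further: 0 = wells with 2.5 mM tranylcypromine and 1 = vehicle-only wells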
PostGolgi ctrl: yeast control strain growth, post-Golgi counter-screen; efflux-deficient yeast background strain, growth absorbance A615, 16 h; inhibition, % at 10 µM; hit rate 5% among 98,000
* = called active by the depositor; · = no result given. A selection: hits, their analogues and other compounds. The true share with any hit is near 32%. Unless noted, no stated cut-off is given here; in the data, active means inhibition above about 30%; inactive means the rest.

SMILES	CYP2C19 inhib	PostGolgi yeast	CYP2C9 activ	CYP2C9 inhib	CYP2C19 activ	PostGolgi ctrl
CC1(C)N=C(c2ccc(Cl)cc2Cl)C(=O)N1	80.1*	-3.9	0.5	45.9	0.2	9.8
Cc1nnc(SCCC(=O)Nc2nc(-c3ccccc3)ns2)s1	53.2*	-16.9	0.6	39.6	0.5	4.9
C=CCn1c2ccccc2c2nnc(SCN3C(=O)c4ccccc4C3=O)nc21	90.2*	39.5*	0.2	78.6*	0.1	27.8
CN(C1CCCCC1)S(=O)(=O)c1ccc(NC(=O)CCC(=O)O)cc1	·	-1.2	·	·	·	7.2
COc1ccc(C)cc1S(=O)(=O)Nc1ccc(F)c(Cl)c1	·	-4.1	·	·	·	18.0
CCOc1ccc2[nH]c(=O)c(CN(Cc3cccnc3)C(=O)Nc3ccccc3OC)cc2c1	53.9*	-7.2	0.8	22.2	0.5	11.1
O=C(Nc1nc2ccccc2n1CCOc1ccccc1)c1ccco1	57.9*	-6.7	0.6	38.5	0.4	6.5
Cc1c(C(=O)NCc2cccnc2)oc2ccc(S(=O)(=O)N3CCCCC3)cc12	·	-0.3	·	·	·	-0.3
NC(=O)c1cccc(S(=O)(=O)N2CC(c3ccccc3)CC2=O)c1 (stereo not drawn)	55.9*	21.1	2.2*	-116.5	0.4	-5.6
N#C/C(=C\c1c(N2CCOCC2)nc2ccccn2c1=O)S(=O)(=O)c1ccccc1	15.0	-0.8	0.7	32.2	0.8	3.5
Cc1cc(C(=O)N/N=C/c2cccc(Cl)c2Cl)no1	14.2	-3.5	1.3	-27.8	0.9	2.6
COc1ccc(NC(=O)C2CCCN(S(=O)(=O)c3ccc4c(c3)oc(=O)n4C)C2)cc1OC (stereo not drawn)	54.8*	-8.4	0.7	30.6	0.5	10.4
N#Cc1ccc(Oc2cccnc2)cc1C#N	29.6	-4.9	1	1.8	0.7	0.0
CC1CC(C)CN(c2ncc3c(n2)CC(c2ccccc2Cl)CC3=O)C1 (stereo not drawn)	6.2	-4.0	0.9	10.5	0.9	31.2*
C=CCn1c(SC2CCOC2=O)nc2scc(C3CC3)c2c1=O (stereo not drawn)	82.9*	14.5	0.2	77.3*	0.2	6.3
Cc1cc(C(=O)NC(C)C)on1	0.5	4.2	1	2.1	1	14.4
C=CCc1cccc(/C=N/c2ncccc2O)c1O	-3.7	8.0	1.1	-12.7	1	11.6
CC(C)(C)c1ccccc1OCCCCCNCCO	7.2	6.6	1	-2.1	0.9	2.8
COc1ccc(S(=O)(=O)N2CCc3ccccc32)cc1C(=O)OCc1c(C)noc1C	94.6*	-6.3	0	98.9*	0.1	2.5
O=C(CCC(=O)NC1CCCCCCC1)Nc1nnc(C(F)(F)F)s1	36.2	2.4	0.2	83.0*	0.6	5.3
O=C(CN1CCN(c2ccccn2)CC1)NC(=O)NC1CCCCC1	10.1	-9.5	0.6	44.4	0.9	8.8
Cn1c(-c2c(N)n(CCc3ccccc3)c3nc4ccccc4nc23)nc2ccccc21	58.2*	88.2*	0	100.3*	0.4	78.2*
CNc1c([N+](=O)[O-])cnn1-c1ccc(Cl)cc1	42.2	-5.8	0.8	16.9	0.6	20.4
Cc1ccc(CNC(=O)C23CN(Cc4ccccc4)CC2C(c2ccc([N+](=O)[O-])cc2)=NO3)cc1 (stereo not drawn)	58.5*	21.0	0.7	33.3	0.4	1.8
COc1ccc(-c2c(C)nn3c(N4CCC(C(=O)NCCN(C)C)CC4)cc(C)nc23)cc1OC	-10.4	14.3	1	-3.7	1.1	6.5
SMILES	CYP2C19 inhib	PostGolgi yeast	CYP2C9 activ	CYP2C9 inhib	CYP2C19 activ	PostGolgi ctrl
COC1CCCCC1Nc1cccc(SC)c1 (stereo not drawn)	28.8	-5.9	0.9	8.8	0.7	34.8*
COc1ccc(S(=O)(=O)N2Cc3ccccc3CC2C(=O)N2CCOCC2)cc1OC (stereo not drawn)	-5.7	27.5	1	2.6	1.1	-0.3
O=C(NCc1ccc2c(c1)OCO2)c1cccnc1	58.6*	0.3	0.9	10.6	0.4	2.4
COc1ccc(NS(=O)(=O)c2cc(C)ccc2OC)cc1OC	82.5*	6.3	0.6	41.0	0.2	1.2
COc1ccccc1NC(=O)c1ccc(-c2ccccc2F)o1	3.6	3.4	1	-2.1	1	7.7
O=C(O)/C=C\C(=O)Nc1ccccc1C(=O)N1CCN(c2ccc(Cl)cc2)CC1	34.5	0.5	0.4	58.0*	0.7	16.1
O=C(c1ccccc1)c1ccc(C(=O)N2CCN(c3ccc(F)cc3)CC2)o1	89.1*	-9.4	0.2	80.7*	0.1	-1.2
Cc1sc2ncnc(N3CCN(CCOc4ccc(Cl)cc4)CC3)c2c1C	96.7*	-5.1	0	99.0*	0	35.4*
CSC1=C(C#N)C(c2ccc(C(C)C)cc2)CC(=O)N1 (stereo not drawn)	5.4	5.8	0.6	40.8	0.9	15.4
COc1ccc(-n2nnnc2SCC(=O)NCCc2ccc(OC)c(OC)c2)cc1	16.5	-0.8	0.6	40.2	0.8	11.7
NC(=O)/C=C\C(=O)Nc1cccc(C(F)(F)F)c1	11.3	-3.2	1	3.0	0.9	1.4
CCN(CC)c1nc(OCCNC(=O)Nc2ccccc2)nc(N(CC)CC)n1	47.9	12.6	0.1	88.3*	0.5	12.4
O=C(OCCN=C1NS(=O)(=O)c2ccccc21)C1CC(=O)N(c2ccc(Cl)cc2)C1 (stereo not drawn)	43.9	-4.1	0.4	63.4*	0.6	-9.2
CSc1nnc2c3c4c(sc3c(=O)n(-c3ccccc3)n12)CC(C)(C)OC4	6.6	9.0	0.9	6.0	0.9	0.3
O=S(=O)(NC1CCCc2ccccc21)c1cnc[nH]1 (stereo not drawn)	68.3*	4.1	0.5	51.6*	0.3	2.1
CCOC(=O)Cc1csc(NC(=O)CSc2nc3cccnc3n2CC)n1	6.1	-6.1	1.3	-25.9	0.9	10.1
O=C(CCCn1c(SCC(=O)c2ccc(F)cc2)nc2ccccc2c1=O)NCc1ccccc1	70.8*	-8.0	0.1	90.4*	0.3	-3.3
N=C1C(c2nc3ccccc3[nH]2)=C(O)CN1c1ccccc1	-15.7	-1.3	1.1	-5.0	1.2	3.8
Cc1cc(NCc2ccccc2)nc(-c2ccccc2O)n1	29.7	-11.1	0.3	65.4*	0.7	56.8*
O=C(c1ccc2ncsc2c1)N1CCN(c2ccc(O)cc2)CC1	6.3	-1.1	0.8	15.8	0.9	24.6
Cc1cc(NC(=O)CN2C(=O)NC(C)(c3ccccc3)C2=O)no1 (stereo not drawn)	6.8	20.5	0.5	48.1	0.9	-0.8
COC(=O)c1ccc(C(=O)OC)c(NC(=O)N2c3ccccc3Sc3ccccc32)c1	12.4	-7.0	0.5	50.6*	0.9	-5.9
O=C(NC1CCCCC1)c1ccc(S(=O)(=O)N2CCCCC2)cc1	·	1.7	·	·	·	1.1
C=CCn1c(Cc2cccs2)nnc1SCC(=O)Nc1cccc(OC)c1	43.8	0.9	0.7	31.1	0.6	-1.8
COc1ccc2oc(=O)c(C(=O)n3ccc(C)n3)cc2c1	5.2	-0.2	0.9	5.2	0.9	12.5
O=C(c1ccco1)N1CCN(C(=O)c2cc3c(s2)-c2ccccc2OC3)CC1	33.0	4.6	0.7	29.7	0.7	-2.7
